Bioluminescence data for 17 compounds are collected here from the supplement of paper PMC10811239.

Each structure is given as a SMILES string.

The subject of the test is LEGO organoid PT (PTEN-/-; TP53-/-). The experiment in a line: bioluminescence (viable cell) signal fold change after vs before treatment, normalised to DMSO (ratio); higher = more tumour cell growth / less inhibition. Conditions: 10 µM; treatment time 6 days. As to the method: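 Luc2-labelled iPSC-derived glioblastoma-like organoids (LEGOs, genotypes PT = PTEN-/-;TP53-/-, PTCC = plus CDKN2A/B-/-, PTN = plus NF1-/-) were treated with 10 uM drug for 6 days (applied every other day) at 37 C. Bioluminescence imaging was done before treatment and 2 days after the last dose. BLI signals were normalised to the DMSO control on the same day and then to the pre-treatment signal (N=3).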
With `Cc1n[nH]cc1-c1cc2[nH]c([C@@H]3CC4CCN3CC4)nc(=O)c2s1` [Simurosertib], the bioluminescence turned out to be 1.6.
As to `CC[C@@H](C(N)=O)N1CCCC1=O` [Levetiracetam], the bioluminescence turned out to be 0.803.
As to `CN(C)C(=O)Oc1ccc[n+](C)c1.[Br-]` [Mestinon], the bioluminescence is 0.942.
Under `COc1ccc(C(CN(C)C)C2(O)CCCCC2)cc1.Cl` (configuration not stated) [Venlafaxine hydrochloride] stands 0.615; under `Cc1cccc([C@H](C)c2cnc[nH]2)c1C.Cl` [Dexmedetomidine HCl], 0.872.
Take `NCC(CC(=O)O)c1ccc(Cl)cc1` (configuration not stated) [Baclofen]: the bioluminescence was determined as 0.694.
As for `CC(C)C[C@H]1C(=O)N2CCC[C@H]2[C@]2(O)O[C@](NC(=O)[C@@H]3C[C@@H]4c5cccc6[nH]cc(c56)C[C@H]4N(C)C3)(C(C)C)C(=O)N12.CC(C)[C@@]1(NC(=O)[C@@H]2C[C@@H]3c4cccc5[nH]cc(c45)C[C@H]3N(C)C2)O[C@@]2(O)[C@@H]3CCCN3C(=O)[C@H](Cc3ccccc3)N2C1=O.CC(C)[C@H]1C(=O)N2CCC[C@H]2[C@]2(O)O[C@](NC(=O)[C@@H]3C[C@@H]4c5cccc6[nH]cc(c56)C[C@H]4N(C)C3)(C(C)C)C(=O)N12.CCC(C)[C@H]1C(=O)N2CCC[C@H]2[C@]2(O)O[C@](NC(=O)[C@@H]3C[C@@H]4c5cccc6[nH]cc(c56)C[C@H]4N(C)C3)(C(C)C)C(=O)N12.CS(=O)(=O)O` [Dihydroergotoxine mesylate], the bioluminescence worked out at 0.998.
Regarding `CCN(C)C(=O)Oc1cccc([C@H](C)N(C)C)c1` [Rivastigmine], the bioluminescence worked out at 1.31.
For `CN[C@@H]1C[C@H]2O[C@@](C)([C@@H]1OC)n1c3ccccc3c3c4c(c5c6ccccc6n2c5c31)C(=O)NC4` [Staurosporine], the bioluminescence stood at 0.0178.
Take `CCN(C)C(=O)Oc1cccc([C@H](C)N(C)C)c1.O=C(O)[C@H](O)[C@@H](O)C(=O)O` [Rivastigmine tartrate]: the bioluminescence was found to be 2.08.
The figure for `NCC1(CC(=O)O)CCCCC1` [Gabapentin] is 1.08; for `O=C(O)CCCc1ccc(N(CCCl)CCCl)cc1` [Chloroambucil] it is 1.03.
On to `CCC1(c2ccc(N)cc2)CCC(=O)NC1=O` (configuration not stated) [Aminoglutethimide], for which the bioluminescence turned out to be 0.724.
Take `CC(C)c1cccc(C(C)C)c1O` [Propofol]: the bioluminescence is 1.34.
Under `Cl.Cn1c(CCCC(=O)O)nc2cc(N(CCCl)CCCl)ccc21` [Bendamustine hydrochloride] stands 0.772; under `COc1cc2c(cc1OC)[C@@H]1CC(=O)[C@@H](CC(C)C)CN1CC2.COc1cc2c(cc1OC)[C@H]1CC(=O)[C@H](CC(C)C)CN1CC2` [Tetrabenazine], 0.657; under `CCOC(=O)c1cncn1[C@H](C)c1ccccc1` [Etomidate], 1.09.
